# Data taken from the supplement of paper PMC8728848.
# The full list was thinned out, with the strongest signals kept by preference.
# B1: Strep tagII-anxA1 (Homo sapiens), P04083 (protein)
# chain: MAMVSEFLKQAWFIENEEQEYVQTVKSSKGGPGSAVSPYPTFNPSSDVAALHKAIMVKGVDEATIIDILTKRNNAQRQQIKAAYLQETGKPLDETLKKALTGHLEEVVLALLKTPAQFDADELRAAMKGLGTDEDTLIEILASRTNKEIRDINRVYREELKRDLAKDITSDTSGDFRNALLSLAKGDRSEDFGVNEDLADSDARALYEAGERRKGTDVNVFNTILTTRSYPQLRRVFQKYTKYSKHDMNKVLDLELKGDIEKCLTAIVKCATSKPAFFAEKLHQAMKGVGTRHKALIRIMVSRSEIDMNDIKAFYQKMYGISLCQAILDETKGDYEKILVALCGGN
# How the values were obtained:
# Experiment in all cases: glycan array binding signal (z-score within array); higher = stronger binding
# Conditions in all cases: glycan notation: IUPAC condensed, linker removed
# [1] = biological target: Fuc(a1-2)Gal(b1-3)GlcNAc(b1-2)Man(a1-3)[Fuc(a1-2)Gal(b1-3)GlcNAc(b1-2)Man(a1-6)]Man(b1-4)GlcNAc(b1-4)[Fuc(a1-6)]GlcNAc
# Method in brief: (§1)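 Glycan array data came from 3228 arrays in the Consortium for Functional Glycomics database, and only arrays with an available protein sequence were kept. Glycan names were put into IUPAC-condensed notation, and columns mapping to the same glycan were averaged. The binding signal is a within-array Z-score, averaged across arrays of one protein sequence run at different concentrations or buffers and across linkers. A negative Z-score can be read as non-binding.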
# [2] = biological target: Fuc(a1-2)Gal(b1-3)[Fuc(a1-4)]GlcNAc
# Method in brief: as §1
# [3] = biological target: Fuc(a1-2)Gal(b1-3)[Fuc(a1-4)]GlcNAc(b1-2)Man(a1-3)[Fuc(a1-2)Gal(b1-3)[Fuc(a1-4)]GlcNAc(b1-2)Man(a1-6)]Man(b1-4)GlcNAc(b1-4)GlcNAc
# Method in brief: as §1
# [4] = biological target: Fuc(a1-2)Gal(b1-3)[Fuc(a1-4)]GlcNAc(b1-2)Man(a1-6)[Fuc(a1-2)Gal(b1-3)[Fuc(a1-4)]GlcNAc(b1-2)Man(a1-3)]Man(b1-4)GlcNAc(b1-4)[Fuc(a1-6)]GlcNAc
# Method in brief: as §1
# [5] = biological target: Fuc(a1-2)Gal(b1-4)[Fuc(a1-3)]GlcNAc(b1-2)Man(a1-6)[Fuc(a1-2)Gal(b1-4)[Fuc(a1-3)]GlcNAc(b1-2)Man(a1-3)]Man(b1-4)GlcNAc(b1-4)[Fuc(a1-6)]GlcNAc
# Method in brief: as §1
# [6] = biological target: Fuc(a1-2)Gal(b1-4)[Fuc(a1-3)]GlcNAc(b1-3)Gal(b1-4)[Fuc(a1-3)]GlcNAc(b1-3)Gal(b1-4)[Fuc(a1-3)]GlcNAc
# Method in brief: as §1
# [7] = biological target: Fuc(a1-2)Gal(b1-4)[Fuc(a1-3)]GlcNAc(b1-3)GalNAc
# Method in brief: as §1
# [8] = biological target: Fuc(a1-2)[Gal(a1-3)]Gal
# Method in brief: as §1
# [9] = biological target: Fuc(a1-2)[Gal(a1-3)]Gal(b1-4)GlcNAc(b1-2)Man(a1-3)[Fuc(a1-2)[Gal(a1-3)]Gal(b1-4)GlcNAc(b1-2)Man(a1-6)]Man(b1-4)GlcNAc(b1-4)GlcNAc
# Method in brief: as §1
# [10] = biological target: Fuc(a1-2)[GalNAc(a1-4)]Gal(b1-4)GlcNAc
# Method in brief: as §1
# [11] = biological target: Fuc(a1-3)[Gal(b1-4)]GlcNAc(b1-2)Man(a1-3)[Fuc(a1-3)[Gal(b1-4)]GlcNAc(b1-2)Man(a1-6)]Man(b1-4)GlcNAc(b1-4)[Fuc(a1-6)]GlcNAc
# Method in brief: as §1
# [12] = biological target: Fuc(a1-3)[Gal(b1-4)]GlcNAc(b1-3)GalNAc
# Method in brief: as §1
# [13] = biological target: Fuc(a1-3)[Gal3S(b1-4)]GlcNAc
# Method in brief: as §1
# [14] = biological target: Gal(a1-3)Gal(b1-4)[Fuc(a1-3)]GlcNAc(b1-2)Man(a1-3)[Gal(a1-3)Gal(b1-4)[Fuc(a1-3)]GlcNAc(b1-2)Man(a1-6)]Man(b1-4)GlcNAc(b1-4)GlcNAc
# Method in brief: as §1
# [15] = biological target: Gal(b1-2)Gal
# Method in brief: as §1
# [16] = biological target: Gal(b1-3)GalNAc(b1-3)Gal(a1-4)Gal(b1-4)Glc
# Method in brief: as §1
# [17] = biological target: Gal(b1-3)[Fuc(a1-4)]GlcNAc(b1-3)Gal(b1-3)[Fuc(a1-4)]GlcNAc
# Method in brief: as §1
# [18] = biological target: Gal(b1-4)GlcNAc(b1-2)Man(a1-3)[Gal(b1-4)GlcNAc(b1-2)Man(a1-6)]Man(b1-4)GlcNAc(b1-4)GlcNAc
# Method in brief: as §1
# [19] = biological target: Gal(b1-4)GlcNAc(b1-2)Man(a1-3)[GlcNAc(b1-2)Man(a1-6)]Man(b1-4)GlcNAc(b1-4)GlcNAc
# Method in brief: as §1
# [20] = biological target: Gal(b1-4)GlcNAc(b1-2)Man(a1-3)[Man(a1-6)]Man(b1-4)GlcNAc(b1-4)GlcNAc
# Method in brief: as §1
# [21] = biological target: Gal3S6S(b1-4)GlcNAc
# Method in brief: as §1
# [22] = biological target: Gal6P(b1-4)GlcNAc
# Method in brief: as §1
# [23] = biological target: GalNAc(a1-3)Gal
# Method in brief: as §1
# [24] = biological target: GalNAc(b1-3)Gal
# Method in brief: as §1
# [25] = biological target: GalNAc(b1-4)Gal(b1-4)Glc
# Method in brief: as §1
# [26] = biological target: Glc(a1-4)Glc(a1-4)Glc(a1-4)Glc
# Method in brief: as §1
# [27] = biological target: GlcNAc(a1-4)Gal(b1-4)GalNAc
# Method in brief: as §1
# [28] = biological target: GlcNAc(b1-3)Gal
# Method in brief: as §1
# [29] = biological target: GlcNAc(b1-3)[GlcNAc(b1-4)][GlcNAc(b1-6)]GlcNAc
# Method in brief: as §1
# [30] = biological target: Kdn(a2-6)Gal(b1-4)GlcNAc
# Method in brief: as §1
# [31] = biological target: Man(a1-2)Man(a1-3)Man
# Method in brief: as §1
# [32] = biological target: Neu5Ac(a2-3)Gal(b1-3)GalNAc(b1-4)[Neu5Ac(a2-3)]Gal(b1-4)Glc
# Method in brief: as §1
# [33] = biological target: Neu5Ac(a2-3)Gal(b1-3)[Fuc(a1-4)]GlcNAc
# Method in brief: as §1
# [34] = biological target: Neu5Ac(a2-3)Gal(b1-3)[Neu5Ac(a2-3)Gal(b1-4)]GlcNAc
# Method in brief: as §1
# [35] = biological target: Neu5Ac(a2-3)Gal(b1-4)GlcNAc
# Method in brief: as §1
# [36] = biological target: Neu5Ac(a2-3)Gal(b1-4)GlcNAc(b1-2)Man(a1-3)[GlcNAc(b1-2)Man(b1-4)GlcNAc(b1-2)Man(a1-6)]Man(b1-4)GlcNAc(b1-4)GlcNAc
# Method in brief: as §1
# [37] = biological target: Neu5Ac(a2-3)Gal(b1-4)[Fuc(a1-3)]GlcNAc6S
# Method in brief: as §1
# [38] = biological target: Neu5Ac(a2-3)Gal6S(b1-4)GlcNAc
# Method in brief: as §1
# [39] = biological target: Neu5Ac(a2-3)[GalNAc(b1-4)]Gal(b1-4)GlcNAc(b1-3)GalNAc
# Method in brief: as §1
# [40] = biological target: Neu5Ac(a2-6)Gal(b1-4)Glc
# Method in brief: as §1
# [41] = biological target: Neu5Ac(a2-6)Gal(b1-4)GlcNAc(b1-2)Man(a1-3)[GlcNAc(b1-2)Man(a1-6)]Man(b1-4)GlcNAc(b1-4)GlcNAc
# Method in brief: as §1
# [42] = biological target: Neu5Ac(a2-6)Gal(b1-4)GlcNAc(b1-3)Gal(b1-4)GlcNAc(b1-3)Gal(b1-4)GlcNAc
# Method in brief: as §1
# [43] = biological target: Neu5Ac(a2-6)GlcNAc(b1-4)GlcNAc
# Method in brief: as §1
# [44] = biological target: Neu5Ac(a2-8)Neu5Ac(a2-8)Neu5Ac
# Method in brief: as §1
# [45] = biological target: Neu5Ac(b2-6)GalNAc
# Method in brief: as §1
# [46] = biological target: Neu5Gc(b2-6)Gal(b1-4)GlcNAc
# Method in brief: as §1
binder,measurement,setting,value
B1,glycan array binding signal (z-score),[1],0.314
same,glycan array binding signal (z-score),[2],5.05
same,glycan array binding signal (z-score),[3],10.7
same,glycan array binding signal (z-score),[4],3.12
same,glycan array binding signal (z-score),[5],3.12
same,glycan array binding signal (z-score),[6],0.054
same,glycan array binding signal (z-score),[7],-0.317
same,glycan array binding signal (z-score),[8],-0.612
same,glycan array binding signal (z-score),[9],1.69
same,glycan array binding signal (z-score),[10],-0.304
same,glycan array binding signal (z-score),[11],2.81
same,glycan array binding signal (z-score),[12],-0.209
same,glycan array binding signal (z-score),[13],0.479
same,glycan array binding signal (z-score),[14],3.62
same,glycan array binding signal (z-score),[15],-0.402
same,glycan array binding signal (z-score),[16],-0.44
same,glycan array binding signal (z-score),[17],-0.366
same,glycan array binding signal (z-score),[18],-0.682
same,glycan array binding signal (z-score),[19],-0.567
same,glycan array binding signal (z-score),[20],1.08
same,glycan array binding signal (z-score),[21],0.386
same,glycan array binding signal (z-score),[22],-0.017
same,glycan array binding signal (z-score),[23],0.67
same,glycan array binding signal (z-score),[24],-0.664
same,glycan array binding signal (z-score),[25],1.79
same,glycan array binding signal (z-score),[26],3.56
same,glycan array binding signal (z-score),[27],2.68
same,glycan array binding signal (z-score),[28],-0.607
same,glycan array binding signal (z-score),[29],2.8
same,glycan array binding signal (z-score),[30],-0.606
same,glycan array binding signal (z-score),[31],-0.123
same,glycan array binding signal (z-score),[32],-0.502
same,glycan array binding signal (z-score),[33],-0.529
same,glycan array binding signal (z-score),[34],-0.763
same,glycan array binding signal (z-score),[35],-0.209
same,glycan array binding signal (z-score),[36],-0.74
same,glycan array binding signal (z-score),[37],-0.736
same,glycan array binding signal (z-score),[38],-0.312
same,glycan array binding signal (z-score),[39],-0.294
same,glycan array binding signal (z-score),[40],0.446
same,glycan array binding signal (z-score),[41],-0.496
same,glycan array binding signal (z-score),[42],0.122
same,glycan array binding signal (z-score),[43],-0.032
same,glycan array binding signal (z-score),[44],-0.49
same,glycan array binding signal (z-score),[45],-0.503
same,glycan array binding signal (z-score),[46],-0.654
